# Inconclusive results are not listed. A call without a number means that no potency is given here. The source made the active and inactive calls. Unless noted, calls follow the shape of the dose curve; as a rule, active = well fitted curve in the direction sought with a large enough effect in the repeat runs; inconclusive = weak or mixed curves; inactive = no such curve, though single readings can be large; an effect the other way counts as inactive or inconclusive.
# Key:
# [1] = qHTS assay for small molecule agonists of the p53 signaling pathway - cell viability (AID 651633; calls by dose curve; also: nearly all actives have a fitted effect of over 30% in size; also: potency is read from the fitted curve at half-maximal effect)
# Procedure, shortened: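 p53RE-bla cells were treated with compound for 16 hours at 37 C. Cytotoxicity was then measured as CellTiter-Glo luminescence after 30 min at room temperature.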
# [2] = qHTS assay for small molecule disruptors of the mitochondrial membrane potential - cell viability (AID 720634; calls by dose curve; also: nearly all actives have a fitted effect of over 20% in size; also: potency is read from the fitted curve at half-maximal effect)
# Procedure, shortened: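 After overnight attachment at 37 C, HepG2 cells received compound or DMSO vehicle for 1 hr. Viability is then taken from ATP-driven luminescence following a 30 min room-temperature CellTiter-Glo step.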
# [3] = qHTS assay to test for compound auto fluorescence at 590 nm (red) in HepG2 cells (AID 720674)
# Procedure, shortened: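 Seeding: 2,000 HepG2 cells/well, MEM/10% FBS, overnight 37 C. Dosing: compound vs DMSO. Incubation: 1 hr, 37 C, 5% CO2. Read: fluorescence 540 ex/590 em, Rose Bengal sodium as red reference.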
# [4] = qHTS assay to test for compound auto fluorescence at 535 nm (green) in HepG2 cells (AID 720675); also: potency is read from the fitted curve at half-maximal effect
# [5] = qHTS assay to test for compound auto fluorescence at 460 nm (blue) in HEK293 cells (AID 720678)
# Procedure, shortened: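 After cell attachment (4-5 hr, 37C), compounds were pinned onto HEK293 monolayers in 10% dialyzed FBS medium. The blue channel (405/460 nm) was read following overnight culture. Equivalency was calculated against triamterene.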
# [6] = qHTS assay to test for compound auto fluorescence at 590 nm (red) in HEK293 cells (AID 720679)
# Procedure, shortened: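 Plates of HEK293 cells (10% dialyzed FBS) are treated with 23 nL compound or DMSO vehicle after a 4-5 hr attachment period, incubated overnight at 37C, and read for red fluorescence at 540/590nm.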
# [7] = qHTS assay to test for compound auto fluorescence at 460 nm (blue) in HEK293 cell free culture (AID 720681)
# Procedure, shortened: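 Compounds were added to cell-free DMEM with 10% FBS and fluorescence read directly. The blue channel used 405 nm excitation and 460 nm emission, with triamterene as the reference fluorophore.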
# [8] = qHTS assay to test for compound auto fluorescence at 535 nm (green) in HEK293 cell free culture (AID 720682); also: potency is read from the fitted curve at half-maximal effect
# Procedure, shortened: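 Each library compound, or DMSO control, is added by pintool to medium alone, comprising DMEM and 10% FBS. Emission at 535 nm following 485 nm excitation is quantified against fluorescein.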
# [9] = qHTS assay to test for compound auto fluorescence at 590 nm (red) in HEK293 cell free culture (AID 720683)
# Procedure, shortened: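 Cell-free wells of DMEM with 10% FBS received compound, and intrinsic fluorescence was read at excitation/emission 540/590 nm. Values expressed as equivalence to Rose Bengal sodium.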
# [10] = qHTS assay to test for compound auto fluorescence at 590 nm (red) in HepG2 cell free culture (AID 720684)
# Procedure, shortened: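 Compound was pinned into wells holding MEM with 10% FBS and no cells, and red fluorescence was read at Ex/Em 540/590 nm. Signal is expressed as auto fluorescence equivalency relative to Rose Bengal sodium.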
# [11] = qHTS assay to test for compound auto fluorescence at 535 nm (green) in HepG2 cell free culture (AID 720686); also: potency is read from the fitted curve at half-maximal effect
# [12] = qHTS assay to test for compound auto fluorescence at 460 nm (blue) in HepG2 cells (AID 720687)
# Procedure, shortened: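 HepG2 cells in MEM with 10% FBS, attached overnight at 37 C, were exposed to compound or DMSO for 1 hr at 37 C, 5% CO2. Blue fluorescence was read at 405/460 nm, with triamterene as reference fluorophore.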
# [13] = qHTS assay to identify small molecule antagonists of the glucocorticoid receptor (GR) signaling pathway - cell viability counter screen (AID 720693); also: nearly all actives have a fitted effect of over 55% in size; also: potency is read from the fitted curve at half-maximal effect
# [14] = qHTS assay for identifying genotoxic compounds that show differential cytotoxicity against isogenic chicken DT40 cell lines with known DNA damage response pathways - Rad54/Ku70 mutant cell line (AID 743015); also: nearly all actives have a fitted effect of over 60% in size; also: potency is read from the fitted curve at half-maximal effect
# [15] = qHTS assay to identify small molecule antagonists of the androgen receptor (AR) signaling pathway - cell viability counter screen (AID 743033; also: nearly all actives have a fitted effect of over 45% in size; also: potency is read from the fitted curve at half-maximal effect)
# [16] = qHTS assay to identify small molecule antagonists of the estrogen receptor alpha (ER-alpha) signaling pathway - cell viability counter screen (AID 743074; calls by dose curve;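 also: HEK293 cells carrying ER-alpha-UAS-bla reporter stimulated with 17beta-estradiol; nearly all actives have a fitted effect of over 45% in size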; also: potency is read from the fitted curve at half-maximal effect)
# Aromatase (Homo sapiens) = Aromatase (Homo sapiens) (UniProt P11511); assay: qHTS assay to identify aromatase inhibitors (AID 743083); also: nearly all actives have a fitted effect of over 55% in size; also: potency is read from the fitted curve at half-maximal effect
# [17] = qHTS assay to identify aromatase inhibitors - cell viability counter screen (AID 743084);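 also: cells stimulated with testosterone during compound exposure; nearly all actives have a fitted effect of over 55% in size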; also: potency is read from the fitted curve at half-maximal effect
# [18] = target: Aryl hydrocarbon receptor (Homo sapiens) (UniProt P35869); assay: qHTS assay to identify small molecule that activate the aryl hydrocarbon receptor (AhR) signaling pathway (AID 743085); also: nearly all actives have a fitted effect of over 15% in size; also: potency is read from the fitted curve at half-maximal effect
# Procedure, shortened: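 Stably transfected human liver carcinoma cells (HG2L7.5c1; 20 DRE-firefly luciferase) were incubated 5 h, dosed, and kept 24 h at 37C. Agonism was scored from increased luciferase luminescence.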
# [19] = qHTS assay to identify small molecule that activate the aryl hydrocarbon receptor (AhR) signaling pathway - cell viability counter screen (AID 743086); also: nearly all actives have a fitted effect of over 45% in size; also: potency is read from the fitted curve at half-maximal effect
# Procedure, shortened: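 HepG2-AhR-luc (HG2L7.5c1) cells, 4000/well, treated 24 h at 37 C with compound; viability measured as CellTiter-Fluor fluorescence after 30 min in the same wells as the luciferase read.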
# Tags tell the direction and shape of the fitted curve or compound fluorescence and quenching.
# Sequence of Aromatase (Homo sapiens) (P11511 whole entry, looked up): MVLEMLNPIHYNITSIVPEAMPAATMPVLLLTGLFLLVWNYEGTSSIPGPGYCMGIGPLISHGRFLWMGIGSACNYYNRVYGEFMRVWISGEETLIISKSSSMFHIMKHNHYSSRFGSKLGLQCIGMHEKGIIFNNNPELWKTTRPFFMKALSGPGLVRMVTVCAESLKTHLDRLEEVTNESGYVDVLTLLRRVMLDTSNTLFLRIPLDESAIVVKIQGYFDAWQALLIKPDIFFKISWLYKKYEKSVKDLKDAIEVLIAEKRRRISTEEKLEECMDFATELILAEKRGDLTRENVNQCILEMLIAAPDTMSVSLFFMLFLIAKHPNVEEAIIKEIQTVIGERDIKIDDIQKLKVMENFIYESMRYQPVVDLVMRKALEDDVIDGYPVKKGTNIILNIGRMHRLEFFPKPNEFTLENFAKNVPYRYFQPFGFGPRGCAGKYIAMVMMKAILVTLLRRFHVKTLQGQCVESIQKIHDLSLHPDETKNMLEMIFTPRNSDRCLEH
# Sequence of Aryl hydrocarbon receptor (Homo sapiens) (P35869 whole entry, looked up): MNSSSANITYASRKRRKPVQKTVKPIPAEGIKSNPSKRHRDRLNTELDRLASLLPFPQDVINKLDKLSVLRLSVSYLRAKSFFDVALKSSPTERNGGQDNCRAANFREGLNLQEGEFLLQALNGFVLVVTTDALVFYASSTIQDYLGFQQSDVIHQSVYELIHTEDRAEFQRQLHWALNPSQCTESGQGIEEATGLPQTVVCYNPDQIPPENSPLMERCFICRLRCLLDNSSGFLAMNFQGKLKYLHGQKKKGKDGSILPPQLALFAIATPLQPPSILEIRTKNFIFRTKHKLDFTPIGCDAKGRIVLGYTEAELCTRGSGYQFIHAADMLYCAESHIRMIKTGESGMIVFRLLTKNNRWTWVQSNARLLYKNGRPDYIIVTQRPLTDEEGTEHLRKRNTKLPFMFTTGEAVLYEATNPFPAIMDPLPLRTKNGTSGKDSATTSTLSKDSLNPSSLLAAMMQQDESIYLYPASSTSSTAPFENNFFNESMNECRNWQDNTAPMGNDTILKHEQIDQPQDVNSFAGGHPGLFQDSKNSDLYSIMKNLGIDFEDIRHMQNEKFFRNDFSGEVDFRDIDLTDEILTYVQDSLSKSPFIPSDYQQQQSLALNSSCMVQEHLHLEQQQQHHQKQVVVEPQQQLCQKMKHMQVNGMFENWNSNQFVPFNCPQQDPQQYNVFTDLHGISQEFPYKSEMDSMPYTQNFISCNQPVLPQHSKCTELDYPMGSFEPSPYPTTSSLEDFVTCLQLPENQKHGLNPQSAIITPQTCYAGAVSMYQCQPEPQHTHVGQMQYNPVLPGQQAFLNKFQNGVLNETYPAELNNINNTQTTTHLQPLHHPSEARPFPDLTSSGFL
SMILES,Potency [1],Potency [2],outcome [3],Potency [4],Potency [5],outcome [6],Potency [7],Potency [8],outcome [9],outcome [10],Potency [11],Potency [12],Potency [13],Potency [14],Potency [15],Potency [16],Potency (Aromatase (Homo sapiens)),Potency [17],Potency [18],Potency [19]
CC[N+](C)(CC)CCOC(=O)C(O)(c1ccccc1)c1ccccc1,inactive,inactive,inactive,inactive,inactive,inactive,inactive,inactive,inactive,inactive,inactive,inactive,inactive,inactive,inactive,inactive,inactive,inactive,inactive,inactive
Cc1cc(C)cc(C(=O)OC2C[C@H]3CC[C@@H](C2)N3C)c1 (stereo not given in full),inactive,inactive,inactive,inactive,inactive,inactive,inactive,inactive,inactive,inactive,inactive,inactive,inactive,5.31 µM (active),inactive,inactive,inactive,inactive,–,–
C=C[C@H]1CN2CC[C@H]1C[C@H]2[C@H](OC(=O)OCC)c1ccnc2ccc(OC)cc12,inactive,inactive,inactive,inactive,inactive,inactive,inactive,inactive,inactive,inactive,inactive,inactive,inactive,inactive,inactive,–,inactive,inactive,–,inactive
CC(=O)O[C@H]1C[C@H](O[C@H]2[C@@H](O)C[C@H](O[C@H]3[C@@H](O)C[C@H](O[C@H]4CC[C@@]5(C)[C@H](CC[C@@H]6[C@@H]5C[C@@H](O)[C@]5(C)[C@@H](C7=CC(=O)OC7)CC[C@]65O)C4)O[C@@H]3C)O[C@@H]2C)O[C@H](C)[C@H]1O[C@@H]1O[C@H](CO)[C@@H](O)[C@H](O)[C@H]1O,0.133 µM (active),inactive,inactive,inactive,inactive,inactive,inactive,inactive,inactive,inactive,inactive,inactive,0.674 µM (active),0.668 µM (active),0.0756 µM (active),–,inactive,inactive,–,inactive
CC(=O)OC1CN2CCC1CC2 (stereo not given),inactive,inactive,inactive,inactive,inactive,inactive,inactive,inactive,inactive,inactive,inactive,inactive,inactive,inactive,inactive,inactive,inactive,inactive,inactive,inactive
C[C@]12CC[C@H]3[C@@H](CCC4=CC(=O)CC[C@@]43C)[C@@H]1CC[C@H]2O,inactive,inactive,inactive,inactive,inactive,inactive,inactive,inactive,inactive,inactive,inactive,inactive,inactive,29.8 µM (active),inactive,inactive,inactive,inactive,inactive,inactive
C[C@H]1CC[C@]2(NC1)O[C@H]1C[C@H]3[C@@H]4CC[C@H]5C[C@@H](O)CC[C@]5(C)[C@H]4CC[C@]3(C)[C@H]1[C@@H]2C,inactive,–,inactive,inactive,inactive,inactive,inactive,inactive,inactive,inactive,inactive,inactive,inactive,inactive,inactive,inactive,inactive,inactive,inactive,inactive
CO[C@H]1[C@@H](O)C[C@H](O[C@H]2[C@@H](O)C[C@H](O[C@H]3[C@@H](O)C[C@H](O[C@H]4CC[C@@]5(C)[C@H](CC[C@@H]6[C@@H]5C[C@@H](O)[C@]5(C)[C@@H](C7=CC(=O)OC7)CC[C@]65O)C4)O[C@@H]3C)O[C@@H]2C)O[C@@H]1C,0.0841 µM (active),inactive,inactive,inactive,inactive,inactive,inactive,inactive,inactive,inactive,inactive,inactive,0.756 µM (active),0.668 µM (active),–,–,inactive,inactive,inactive,–
CNC(=O)Oc1ccccc1C(=O)Nc1ccccc1,inactive,–,inactive,inactive,inactive,inactive,inactive,inactive,inactive,inactive,inactive,inactive,inactive,29.8 µM (active),inactive,inactive,inactive,inactive,23.7 µM (active),inactive
C[C@]12C[C@H]3S[C@H]3C[C@@H]1CC[C@@H]1[C@@H]2CC[C@]2(C)[C@@H](O)CC[C@@H]12,inactive,inactive,inactive,inactive,inactive,inactive,inactive,inactive,inactive,inactive,inactive,inactive,inactive,–,–,inactive,inactive,inactive,inactive,inactive
CN(C)[C@H](Cc1ccccc1)c1ccccc1,–,inactive,inactive,inactive,inactive,inactive,inactive,inactive,inactive,inactive,inactive,inactive,inactive,inactive,inactive,inactive,inactive,inactive,inactive,inactive
CNC(=O)OCC[N+](C)(C)C,inactive,inactive,inactive,inactive,inactive,inactive,inactive,inactive,inactive,inactive,inactive,inactive,inactive,inactive,inactive,inactive,inactive,inactive,inactive,inactive
O=C1OC2(c3cc(Br)c(O)cc3Oc3c2cc(Br)c(O)[c]3[Hg])c2ccccc21 (stereo not given),inactive,inactive,–,10 µM (active),inactive,–,inactive,10 µM [fluorescent] (active),–,–,10 µM [fluorescent] (active),inactive,inactive,10.1 µM (active),inactive,inactive,inactive,inactive,inactive,inactive
C[C@]12C=CC(=O)C=C1CC[C@@H]1[C@@H]2CC[C@]2(C)OC(=O)CC[C@@H]12,inactive,inactive,inactive,inactive,inactive,inactive,inactive,inactive,inactive,inactive,inactive,inactive,inactive,inactive,inactive,inactive,inactive,inactive,inactive,inactive
[H+].[H+].[Hg+2].[O-]B([O-])[O-].[c-]1ccccc1,0.668 µM (active),13.3 µM (active),inactive,inactive,inactive,inactive,inactive,inactive,inactive,inactive,inactive,inactive,2.68 µM (active),0.335 µM (active),9.52 µM (active),6.01 µM (active),7.5 µM (active),10.6 µM (active),–,21.1 µM (active)
CCCCC[C@@H](O)C1C(=O)OC(C)[C@H](O)/C=C/C=C/C=C/C=C/C=C(\C)C(O)C(O)C(O)C[C@H](O)C[C@H](O)C[C@H](O)C[C@H](O)C[C@@H]1O (stereo not given in full),inactive,inactive,inactive,inactive,inactive,inactive,inactive,inactive,inactive,inactive,inactive,inactive,inactive,inactive,inactive,inactive,inactive,inactive,inactive,inactive
CN1[C@@H]2CC[C@H]1CC(OC1c3ccccc3CCc3ccccc31)C2 (stereo not given in full),inactive,inactive,inactive,inactive,inactive,inactive,inactive,inactive,inactive,inactive,inactive,inactive,inactive,11.4 µM (active),inactive,inactive,inactive,inactive,inactive,inactive
CCCC(C)C1(CC)C(=O)NC(=O)NC1=O (stereo not given),–,inactive,inactive,inactive,inactive,inactive,inactive,inactive,inactive,inactive,inactive,inactive,inactive,inactive,inactive,inactive,inactive,inactive,inactive,inactive
C[C@@H](Cc1ccccc1)N(C)C,inactive,inactive,inactive,inactive,inactive,inactive,inactive,inactive,inactive,inactive,inactive,inactive,inactive,inactive,inactive,inactive,inactive,inactive,inactive,inactive
C=CCC1(C(C)CCC)C(=O)N=C(S)NC1=O (stereo not given),inactive,inactive,inactive,inactive,inactive,inactive,inactive,inactive,inactive,inactive,inactive,inactive,inactive,inactive,inactive,inactive,inactive,inactive,inactive,inactive
